# Reference: the supplement of paper PMC11172423
# Unmarked numbers belong to inactive results.
# Test system: Falciformispora senegalensis CBS197.79
# Assay: growth relative to untreated control; higher = less inhibition, active = 20 or less
# Settings: 100 µM
# How it was run: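 Hyphal fragments of M. mycetomatis MM55 or F. senegalensis CBS197.79 were suspended in colourless RPMI 1640 with L-glutamine and MOPS at 68–72% transmission at 660 nm. They were exposed in 96-well plates to compound at 100 or 25 µM for 7 days at 37 °C. Viability was read with MTS (2 h, 490 nm) or resazurin (600 nm). Growth is metabolic activity relative to the untreated growth control, both corrected with a medium-plus-dye blank.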
row,SMILES,growth
1,CC(C)=CC1C(C(=O)OC(C#N)c2cccc(Oc3ccccc3)c2)C1(C)C (configuration not stated),101%
2,COC(=O)N(C(=O)N1CO[C@@]2(C(=O)OC)Cc3cc(Cl)ccc3C2=N1)c1ccc(OC(F)(F)F)cc1,96.3%
3,Clc1cc(Cl)cc(Nc2nc3cnc(NC4CCCC4)cc3n2C2CCNC2)c1 (configuration not stated),77.4%
4,CCOC(=O)CC(SP(=S)(OC)OC)C(=O)OCC (configuration not stated),95.2%
5,CNC(=O)c1cc(C#N)cc(C)c1NC(=O)c1cc(Br)nn1-c1ncccc1Cl,103%
6,CNC(=O)Oc1cccc2c1OC(C)(C)O2,96%
7,COP(=S)(OC)Oc1nc(Cl)c(Cl)cc1Cl,93.4%
8,CC[C@@H](C(=O)[C@@H](C)[C@@H](O)[C@H](C)[C@@H]1O[C@@H]([C@@H](CC)C(=O)O)CC[C@@H]1C)[C@H]1O[C@]2(C=C[C@@H](O)[C@]3(CC[C@@](C)([C@H]4CC[C@](O)(CC)[C@H](C)O4)O3)O2)[C@H](C)C[C@@H]1C,102%
9,CN1C(=O)C(C(=O)Nc2ccc(Cl)c(Cl)c2)C(=O)N(C)C1=O,84.5%
10,O=C1C=C(N(Cc2ccc(Cl)nc2)CC(F)F)CO1,89.3%
11,ClC1=C(Cl)[C@@]2(Cl)[C@H]3C[C@@H](Cl)[C@H](Cl)[C@H]3[C@@]1(Cl)C2(Cl)Cl,78.3%
12,CC[C@H]1CN2CCc3cc(OC)c(OC)cc3[C@@H]2C[C@@H]1C[C@H]1NCCc2cc(OC)c(OC)cc21,18.3% (active)
13,CC(COc1ccc(Oc2ccccc2)cc1)Oc1ccccn1 (configuration not stated),75.6%
14,NCCc1cn(S(=O)(=O)c2c(Cl)nc3sccn23)c2ccccc12,11.5% (active)
15,CCc1nn(C)c(C(=O)NCc2ccc(Oc3ccc(C)cc3)cc2)c1Cl,79.9%
16,CC(C)(C)Nc1cc2c(cn1)nc(Nc1cc(Cl)cc(C(F)(F)F)c1)n2C1CCNC1 (configuration not stated),14.1% (active)
17,Cc1cc(C2=NOC(c3cc(Cl)cc(Cl)c3)(C(F)(F)F)C2)ccc1C(=O)NCC(=O)NCC(F)(F)F (configuration not stated),103%
18,CC(C)=CC1C(C(=O)OCN2C(=O)C3=C(CCCC3)C2=O)C1(C)C (configuration not stated),100%
19,CNC(=O)c1cc(Cl)cc(C)c1NC(=O)c1cc(Br)nn1-c1ncccc1Cl,94.4%

row,SMILES,growth
1,CN1C2CCC1CC(C#N)C2 (configuration not stated),85.8%
2,O=C(NC(=O)c1ccccc1Cl)Nc1ccc(OC(F)(F)F)cc1,76.1%
3,COc1ccc(C[C@H]2NC[C@H](O)[C@H]2OC(C)=O)cc1,14.4% (active)
4,CC1(C)C(C=C(Cl)Cl)C1C(=O)OC(C#N)c1ccc(F)c(Oc2ccccc2)c1 (configuration not stated),73.5%
5,CNC(=O)O/N=C(/C)SC,89.3%
6,COc1cc(/C=N/c2c(SC(F)(F)F)c(C#N)nn2-c2c(Cl)cc(C(F)(F)F)cc2Cl)ccc1O,90.9%
7,N#CCNC(=O)c1cnccc1C(F)(F)F,87.5%
8,Clc1ccc(C(OCCN2CCCCC2)c2ccccc2)cc1 (configuration not stated),13.2% (active)
9,CCS(=O)c1c(C#N)nn(-c2c(Cl)cc(C(F)(F)F)cc2Cl)c1N (configuration not stated),83.7%
10,CN(C)CCn1c(Nc2cc(Cl)cc(C(F)(F)F)c2)nc2cnc(NC3CCCC3)cc21,105%
11,O=C(NC(=O)c1c(F)cccc1F)Nc1ccc(Cl)cc1,84.5%
12,Cc1c(COC(=O)[C@@H]2[C@H](C=C(Cl)C(F)(F)F)C2(C)C)cccc1-c1ccccc1,95.2%
13,CCN(CC)c1nc(C)cc(OP(=S)(OC)OC)n1,95.6%
14,FC(F)(F)c1cc(Cl)cc(Nc2nc3cnc(OC4CCC4)cc3n2[C@@H]2CCNC2)c1,108%
15,N#Cc1nn(-c2c(Cl)cc(C(F)(F)F)cc2Cl)c(N)c1S(=O)C(F)(F)F (configuration not stated),88.4%
16,CC(C)Nc1cc2c(cn1)nc(Nc1cc(Cl)cc(C(F)(F)F)c1)n2C1CCNC1 (configuration not stated),28.6%
17,CCOCn1c(-c2ccc(Cl)cc2)c(C#N)c(Br)c1C(F)(F)F,76.5%
18,CCOP(=S)(OCC)Oc1nc(Cl)c(Cl)cc1Cl,69%
